Shown are actives, neighbours in structure and some others; about 2.7% of the full set was active somewhere.
MITF TRPM1 HTS: increases MITF-driven TRPM1 promoter luciferase signal. SK-MEL-5 TRPM1-promoter luciferase, 24 h; % of positive control, neutral wells = 0. activation, % at 12.5 µM. actives 0.75% (n = 300,000). AID 588334;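 active means mean activation of at least 80% with every replicate also reaching 80%; inconclusive means mean reaches 80% but some replicate falls short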;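 further: 0% = neutral control wells and 100% = parthenolide positive control wells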
INS-1E GSIS act: primary screen for activators of insulin secretion dependent on glucose, INS-1E cells, GLuc reporter luminescence; INS-1E GLuc reporter insulin secretion, 2-3 h; activation, % at 16.6 µM; actives 0.61% (n = 370,000); AID 743287;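 active means lowest replicate activation of at least 40%, so every replicate reaches that level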;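 further: 0% = median of neutral control wells and 100% = median of IBMX positive control wells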
Wnt bcat act: activates Wnt/beta-catenin signaling in a reporter cell assay | AID 743398 | activator, plate reader | actives 1.2% (n = 300,000) | activation, % at 9.35 µM; in the data active means activation above about 30%, passing the limit was not always enough; inconclusive means no clear call, values can overlap the other calls;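 further: 0% = neutral control wells and 100% = positive control wells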
CFTR F508del cor: correctors of CFTR F508del function in bronchial epithelial cells. CFBE cells, YFP halide quenching; stimulated with forskolin plus potentiator P3; % fluorescence drop versus neutral controls. activity (quench increase), % at 7.58 µM. actives 0.36% (n = 350,000);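 active means mean added fluorescence quench of at least 8% versus neutral control, with both replicates also reaching 8%; inconclusive means only one of the mean or replicate conditions met; inactive means mean below 8% and not both replicates reaching 8%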;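 further: cells transiently co-express mutant CFTR-F508del with the halide-sensitive YFP; corrector assay measuring rescue of mutant channel to the surface after 24 h compound exposure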
HIV Env fusion: inhibitors of HIV Env-mediated cell fusion | inhibition, % at 12.3 µM | HeLa-JRFL Env/CEM21 cell fusion, luciferase | actives 1.1% (n = 360,000);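 active means mean replicate inhibition score of at least 50 and every replicate individually at or above 50; inconclusive means only one of the two criteria met; inactive means mean below 50 and not all replicates reaching 50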;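 further: 0% = plate neutral controls and 100% = maraviroc near 300 nM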
The depositor's hits bear a star; [ ] = dose if it differs, or a comment.

Screening Cc1cccc(C)c1-n1nnnc1C(c1cccc2ccccc12)N1CCC(n2c(=O)[nH]c3ccccc32)CC1 (configuration not stated) returned INS-1E GSIS act 14, Wnt bcat act -3, CFTR F508del cor -4 and HIV Env fusion 74*.
CC=CC(C)=CC(C)C(=O)CC(O)CC1CC(=O)NC(=O)C1 (configuration not stated) was read as INS-1E GSIS act -7, Wnt bcat act -14, CFTR F508del cor 10* and HIV Env fusion 24.
`CC(O)C1C=CC=CC(=O)OC2CC3OC4C5OC5(C)C(O)CC4(COC(=O)C(O)C(C)CCO1)C2(C)C31CO1` (configuration not stated) gave MITF TRPM1 HTS -79, INS-1E GSIS act -16, Wnt bcat act -3, CFTR F508del cor -7 and HIV Env fusion 70*.
Screening Cc1ccccc1S(=O)(=O)N1[C@@H]2c3ccc(-c4cccnc4)c(=O)n3C[C@H]1[C@H](CO)[C@H]2C(=O)O returned INS-1E GSIS act -1 and CFTR F508del cor -3.
For CC1=CC(C)CC(C)OC(=O)CC(c2ccc(O)cc2)NC(=O)C(Cc2c(Br)[nH]c3ccccc23)N(C)C(=O)C(C)NC(=O)C(C)C1 (configuration not stated) the results were INS-1E GSIS act -12, Wnt bcat act -11, CFTR F508del cor -2 and HIV Env fusion 81*.
`O=C(NN=Cc1ccc(N(CCCl)CCCl)cc1)c1cccnc1` gave MITF TRPM1 HTS 5, INS-1E GSIS act -1, Wnt bcat act 21, CFTR F508del cor 6 and HIV Env fusion -15.
Screening CC1CCOC(=O)C=CC=CC(=O)OC2CC3OC4C5OC5(C)C(O)CC4(COC(=O)C1O)C2(C)C31CO1 (configuration not stated) returned Wnt bcat act -26, CFTR F508del cor -10 and HIV Env fusion 59*.
Screening CC(=O)Nc1ccc(C=C2C(=O)NC(=O)NC2=O)cc1 returned MITF TRPM1 HTS 0, INS-1E GSIS act 2, Wnt bcat act -22, CFTR F508del cor -2 and HIV Env fusion 63*.
`COc1ccc(C#Cc2ccc([C@H]3[C@H](CO)N4CCCCN(C(=O)Cc5ccncc5)C[C@@H]34)cc2)cc1` gave INS-1E GSIS act 9 and CFTR F508del cor 0.
For O=C(O)[C@H]1[C@H](CO)[C@H]2Cn3c(ccc(C4=CCCC4)c3=O)[C@@H]1N2C(=O)Cc1ccccn1 the results were INS-1E GSIS act 6 and CFTR F508del cor 2.
`C=C(C)Cn1c(=O)n(CC2CS2)c2ccccc21` (configuration not stated) gave MITF TRPM1 HTS -11, INS-1E GSIS act 69* and Wnt bcat act 0.
C/C=C/c1ccc(C2[C@@H]3CN(C(=O)C4CCOCC4)C[C@H]2N3)cc1 (some centres not stated) was read as INS-1E GSIS act 10 and CFTR F508del cor -2.
CC1(C)OC(c2ccccc2)=C/C(=C/C=C2C(=O)NC(=O)NC2=O)O1 was read as MITF TRPM1 HTS -5, INS-1E GSIS act 4, Wnt bcat act -1, CFTR F508del cor 14* and HIV Env fusion -6.
For CN1C[C@@H]2N[C@H](C1)C2c1ccc(Br)cc1 (some centres not stated) the results were INS-1E GSIS act -6.
Screening CC1=CC2OC3CC4OC(=O)C=CC=CC(C(C)O)OCC(O)C5(C)OC5C(=O)OCC2(CC1O)C4(C)C31CO1 (configuration not stated) returned INS-1E GSIS act -33, Wnt bcat act -9, CFTR F508del cor -1 and HIV Env fusion 73*.
For CCSc1nnc([C@@H](N)Cc2c[nH]c3ccccc23)o1 the results were HIV Env fusion -28.
`C=Cc1cc(OC)c2c(c1)c(=O)oc1c2cc(OC)c2c(O)ccc(C3OC(C)C(O)C(C)(O)C3O)c21` (configuration not stated) gave MITF TRPM1 HTS -77, Wnt bcat act -8, CFTR F508del cor 18* and HIV Env fusion 47.
For Cc1cccc(C)c1-n1nnnc1C(c1cccs1)N1CCC(n2c(=O)[nH]c3ccccc32)CC1 (configuration not stated) the results were INS-1E GSIS act -16, Wnt bcat act -3, CFTR F508del cor -4 and HIV Env fusion 25.
